PubChem BioAssay (NCATS)
Inconclusive results are not listed. Active and inactive are the calls of the source. Unless noted, the call rests on the fitted dose curve; in most records, active means well fitted curve in the direction sought with a large enough effect; inconclusive means small, poorly fitted or top-dose-only effect, or another doubt; inactive means no such curve, though single readings can be large; an effect the other way counts as inactive or inconclusive.

How the values were obtained:
[1] = target: Lysosomal acid glucosylceramidase (Homo sapiens) (UniProt P04062); experiment: Glucocerebrosidase-p2 (AID 348; in the data active means potency below about 10 µM; further: potency means the concentration at half of the fitted maximal effect); conditions: purified GBA, blue fluorogenic substrate, 40 min
How it was run: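 Compounds titrated from 0.6 nM upwards against 0.2 nM enzyme in pH 5.9 citric acid/KH2PO4, taurocholate, tween-20; blue fluorogenic substrate 80 uM, 40 min room temperature, stopped and read Ex 365/Em 440 for AC50.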

[2] = AP1 Signaling Pathway (AID 357; active means well fitted curve in either direction with a large enough effect, not every such curve was filed as active; further: on the % scale 0 is the no-effect control and ±100 the full control effect); conditions: ME-180 AP-1-bla reporter, EGF-induced, beta-lactamase ratio, 5 h; at 7.69 µM (top of the series) unless noted
How it was run: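 In this screen, ME-180 cells in Opti-MEM with 0.5% dialyzed FBS received EC50 EGF and compound titrations for 5 h. AP-1 reporter beta-lactamase was detected via CCF4 ratio, giving AC50 for positive and negative modulators.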

[3] = target: Cytochrome P450 1A2 (Homo sapiens) (UniProt P05177); experiment: p450-cyp1a2 (AID 410; calls by dose curve; further: potency means the concentration at half of the fitted maximal effect); conditions: recombinant CYP1A2, luciferin-ME demethylation, luminescence; series mostly up to 57 µM
How it was run: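 Luminescent readout of luciferin formed from Luciferin-ME by human CYP1A2; data normalized against complete inhibition by 57 uM furafylline. Enzyme 20nM, substrate 100uM at Km, 100mM KPO4 buffer, 60 min reaction at room temperature.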

[4] = target: Glucocorticoid receptor (Homo sapiens) (UniProt P04150); experiment: GR-GFP Redistribution (AID 450;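 active means compounds whose dose series gives a full or clear partial fitted curve of increased nuclear translocation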; further: potency means the concentration at half of the fitted maximal effect); conditions: U2OS GR-GFP nuclear translocation, laser cytometry, 2 h
[5] = target: Glucocorticoid receptor (Homo sapiens) (UniProt P04150); experiment: GR-EFC Redistribution (AID 451; calls by dose curve; further: potency means the concentration at half of the fitted maximal effect); conditions: CHO-K1 GR-EFC translocation, beta-gal luminescence, 2 h
How it was run: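 CHO-K1 cells stably expressing nuclear-localized β-gal enzyme acceptor and GR fused C-terminally to the enzyme donor fragment; ligand-driven nuclear translocation restores β-gal by complementation. Compounds titrated up to 46 uM final, 2 h at 37 °C; luminescence read.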

[6] = target: Mitogen-activated protein kinase 10 (Mus musculus) (UniProt Q61831); experiment: JNK3 AlphaScreen Assay (AID 530; active means well fitted curve in either direction with a large enough effect, not every such curve was filed as active;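 further: kinase came from lysate of stimulated human HepG2 cells; signal reports phosphorylation of biotinylated GST-cJun 1-79 at Ser73 with 10 µM ATP; on the % scale 0 is the no-effect control and ±100 the full control effect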); conditions: JNK3 lysate, c-Jun phosphorylation; series mostly up to 57.1 µM
How it was run: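 Inhibitors reduce antibody binding to phosphorylated biotin-cJun, lowering AlphaScreen luminescence. Lysates from HepG2 cells pre-activated by IL-1beta plus TNF-alpha supplied JNK3; compounds were titrated.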

[7] = target: Cytochrome P450 3A4 (Homo sapiens) (UniProt P08684); experiment: qHTS Assay for Inhibitors and Substrates of Cytochrome P450 3A4 (AID 884); conditions: recombinant CYP3A4, Luciferin-PPXE luminescence; series mostly up to 57.1 µM; further: potency means the concentration at half of the fitted maximal effect; nearly all actives have a fitted effect of over 50% in size
How it was run: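 20 nM human CYP3A4 with 25 uM Luciferin-PPXE (at KM) in 200 mM KPO4, preincubated 10 min with compound; NADPH regeneration started a 60 min RT reaction. Luciferin detected by luminescence, normalized to 57 uM ketoconazole as full inhibition.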

[8] = target: Cytochrome P450 3A4 (Homo sapiens) (UniProt P08684); experiment: qHTS Assay for Activators of Cytochrome P450 3A4 (AID 885); conditions: recombinant CYP3A4, Luciferin-PPXE luminescence, 60 min; series mostly up to 57.1 µM; further: nearly all actives have a fitted effect of over 65% in size
How it was run: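 Steps: enzyme/substrate mix dispensed; compound added, 10 min RT; NADPH regeneration solution added, 60 min RT; luciferin detection buffer stops reaction; 20 min later luminescence measured.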

[9] = target: Cytochrome P450 2C19 (Homo sapiens) (UniProt P33261); experiment: qHTS Assay for Inhibitors and Substrates of Cytochrome P450 2C19 (AID 899); conditions: recombinant CYP2C19, luciferin-H EGE luminescence; series mostly up to 57.1 µM; further: potency means the concentration at half of the fitted maximal effect; nearly all actives have a fitted effect of over 60% in size
How it was run: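 Human CYP2C19 (5nM) with Luciferin-H EGE at 10uM (its KM) in 50mM KPO4 was preincubated with compound for 10 min at 37C. NADPH regeneration started a 60 min 37C reaction. Luciferin was read by luminescence, normalized to 57uM ketoconazole.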

[10] = target: Dual specificity protein kinase CLK4 (Homo sapiens) (UniProt Q9HAZ1); experiment: qHTS Assay for Inhibitors of CDC-like Kinase 4 (ADP-Glo Assay) (AID 1771); conditions: recombinant CLK4, ADP-Glo luminescence; series mostly up to 80 µM; further: nearly all actives have a fitted effect of over 70% in size; further: potency means the concentration at half of the fitted maximal effect
How it was run: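 Luminescence from ADP-Glo reports ADP produced by 25 nM Clk4 acting on 100 uM RS repeat peptide with 1 uM ATP over 1 hr at room temperature; residual ATP is depleted before ADP is converted to ATP for detection.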

[11] = target: Dual specificity protein kinase CLK4 (Homo sapiens) (UniProt Q9HAZ1); experiment: qHTS Assay for Inhibitors of CDC-like Kinase 4 (ADP-FP Assay) (AID 1795); conditions: Transcreener ADP fluorescence polarization; series mostly up to 50 µM; further: nearly all actives have a fitted effect of over 60% in size; further: potency means the concentration at half of the fitted maximal effect
How it was run: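 Recombinant Clk4 (6.25 nM) phosphorylated 100 uM RS repeat peptide with 1 uM ATP in 25 mM Tris pH 7.5, 10 mM MgCl2, 0.5 mM EGTA, 2.5 mM DTT, 0.01% Triton X-100 for 1 h. ADP was detected by Transcreener ADP2 competitive fluorescence polarization after 30 min at room temperature.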

[12] = Primary qHTS for small molecule stabilizers of the endoplasmic reticulum resident proteome: Secreted ER Calcium Modulated Protein (SERCaMP) assay (AID 1508630); conditions: SH-SY5Y GLuc-SERCaMP (Gaussia luciferase released on ER calcium loss) secretion, thapsigargin, luminescence; series mostly up to 38.4 µM; further: on the % scale 0 is the no-effect control and ±100 the full control effect
How it was run: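 GLuc-SERCaMP-expressing SH-SY5Y cells, pretreated 16 h with compound, are challenged with thapsigargin to empty ER calcium stores; after 4 h, coelenterazine is added directly to the medium and luminescence is imaged.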

[13] = NFAT Signaling Pathway (AID 444; active means well fitted curve in either direction with a large enough effect, not every such curve was filed as active;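 further: carbachol stimulus at about its EC50 of 1 µM final; on the % scale 0 is the no-effect control and ±100 the full control effect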); conditions: Jurkat NFAT-bla M1, carbachol, beta-lactamase ratio, 5 h; at 7.69 µM (top of the series) unless noted
How it was run: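 Jurkat cells carrying an NFAT-driven β-lactamase reporter and co-transfected muscarinic M1 receptor were treated with compound plus carbachol (1 uM final, an EC50 level) for 5 h at 37 °C. CCF4 loading followed for 1 h at RT; 460/530 nm ratio gave %activity.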

[14] = Stat Signaling Pathway (AID 446; active means well fitted curve in either direction with a large enough effect, not every such curve was filed as active); conditions: ME-180 SIE beta-lactamase reporter, IL-6 stimulated, 5 h; at 7.69 µM (top of the series) unless noted
How it was run: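 Screening format detects activators and inhibitors alike: ME-180 SIE-bla cells stimulated at 40 pM IL-6 for 5 hrs with compound, then dual-emission beta-lactamase read at 405 nm excitation.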

[15] = target: Ubiquitin carboxyl-terminal hydrolase 1 (Homo sapiens) (UniProt O94782); experiment: Inhibitors of USP1/UAF1: Pilot qHTS (AID 504865); conditions: purified USP1/UAF1, Ub-rhodamine cleavage fluorescence; series mostly up to 54.9 µM;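 further: rhodamine fluorescence freed from ubiquitin-rhodamine substrate followed over time; top concentration of the series differs between compounds; on the % scale 0 is the no-effect control and ±100 the full control effect; nearly all actives have a fitted effect of over 35% in size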
How it was run: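 USP1/UAF1 complex at 1 nM preincubated 15 min at room temperature with compound, then Ub-Rho substrate added at 150 nM final. Fluorescence (480/540 nm) read kinetically in 50 mM HEPES pH 7.8, 0.5 mM EDTA, 1 mM TCEP, 0.1 mg/ml BSA, 0.01% Tween-20.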

[16] = target: 3',5'-cyclic-AMP phosphodiesterase 4B (Homo sapiens) (UniProt Q07343); experiment: qHTS Assay for Inhibitors of PDE-IV (AID 607; active means well fitted activation curve with a large enough effect in the main read-out, with a control signal flat, not every such curve was filed as active; further: % of control where 0% means no effect); conditions: HEK293 ACTOne CNG channel cells, membrane potential fluorescence; series mostly up to 22.9 µM
How it was run: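 The readout is membrane depolarisation from a cAMP-sensing CNG channel, detected with a potential dye at ex 535/em 590. Cells were HEK293-derived (endogenous PDE-IV) at 1000 cells/well, titrated up to 22.9 uM final.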

[17] = target: Cytochrome P450 2D6 (Homo sapiens) (UniProt P10635); experiment: qHTS Assay for Inhibitors and Substrates of Cytochrome P450 2D6 (AID 891); conditions: recombinant CYP2D6, luciferin-ME EGE luminescence; series mostly up to 57.1 µM; further: potency means the concentration at half of the fitted maximal effect; nearly all actives have a fitted effect of over 60% in size
How it was run: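 Human CYP2D6 (5 nM) with 30 uM Luciferin-ME EGE (at Km) in 100 mM KPO4, compound preincubated 10 min, then NADPH regeneration system for 60 min at room temperature. Luciferin read by luminescence; normalized to 1.43 uM quinidine.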

[18] = target: Dual specificity protein kinase CLK4 (Homo sapiens) (UniProt Q9HAZ1); experiment: qHTS Assay for Inhibitors of CDC-like Kinase 4 (Kinase-Glo Assay) (AID 1770); conditions: recombinant Clk4, Kinase-Glo ATP depletion luminescence; series mostly up to 66.7 µM; further: on the % scale 0 is the no-effect control and ±100 the full control effect; nearly all actives have a fitted effect of over 65% in size
How it was run: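 25 nM Clk4 with 100 uM RS repeat peptide and 1 uM ATP (final) in Tris pH7.5, 10 mM MgCl2, 4.5 h at room temperature. Remaining ATP measured by Kinase-Glo luciferase luminescence.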

Chain of Dual specificity protein kinase CLK4 (Homo sapiens) (Q9HAZ1 whole entry, looked up): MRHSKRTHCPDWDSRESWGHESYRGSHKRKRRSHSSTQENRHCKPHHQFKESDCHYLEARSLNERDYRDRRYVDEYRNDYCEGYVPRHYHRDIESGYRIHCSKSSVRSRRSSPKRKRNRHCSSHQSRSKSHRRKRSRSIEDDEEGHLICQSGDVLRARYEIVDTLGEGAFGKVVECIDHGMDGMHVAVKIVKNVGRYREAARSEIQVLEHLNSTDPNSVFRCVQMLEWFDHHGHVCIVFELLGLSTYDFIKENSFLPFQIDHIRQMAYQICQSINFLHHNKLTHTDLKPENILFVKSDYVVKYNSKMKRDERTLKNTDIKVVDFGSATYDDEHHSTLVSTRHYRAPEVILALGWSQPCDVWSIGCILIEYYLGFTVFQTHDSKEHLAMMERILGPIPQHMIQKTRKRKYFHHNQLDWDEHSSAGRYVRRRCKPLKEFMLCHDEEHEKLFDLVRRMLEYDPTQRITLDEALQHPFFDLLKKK
Chain of Ubiquitin carboxyl-terminal hydrolase 1 (Homo sapiens) (O94782 whole entry, looked up): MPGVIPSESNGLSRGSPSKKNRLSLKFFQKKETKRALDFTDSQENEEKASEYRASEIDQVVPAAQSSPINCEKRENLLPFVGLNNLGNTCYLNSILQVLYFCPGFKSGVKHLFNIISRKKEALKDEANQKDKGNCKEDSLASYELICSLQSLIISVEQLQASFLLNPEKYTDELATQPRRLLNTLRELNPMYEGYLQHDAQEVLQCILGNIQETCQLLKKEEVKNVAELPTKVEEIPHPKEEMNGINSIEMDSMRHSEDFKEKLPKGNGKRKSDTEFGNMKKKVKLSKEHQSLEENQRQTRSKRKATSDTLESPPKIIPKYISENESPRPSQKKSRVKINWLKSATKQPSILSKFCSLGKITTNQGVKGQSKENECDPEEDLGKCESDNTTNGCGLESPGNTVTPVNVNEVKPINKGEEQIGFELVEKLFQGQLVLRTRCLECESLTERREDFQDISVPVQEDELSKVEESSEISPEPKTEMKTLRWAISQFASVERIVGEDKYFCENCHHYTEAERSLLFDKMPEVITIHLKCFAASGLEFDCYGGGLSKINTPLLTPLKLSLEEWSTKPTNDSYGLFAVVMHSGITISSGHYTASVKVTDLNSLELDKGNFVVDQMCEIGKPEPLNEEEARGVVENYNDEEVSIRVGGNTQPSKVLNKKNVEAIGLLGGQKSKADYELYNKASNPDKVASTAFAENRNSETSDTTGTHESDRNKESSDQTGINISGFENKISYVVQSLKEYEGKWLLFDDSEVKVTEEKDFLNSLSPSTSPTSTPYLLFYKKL
Chain of Glucocorticoid receptor (Homo sapiens) (P04150 whole entry, looked up, the tested form may be a part): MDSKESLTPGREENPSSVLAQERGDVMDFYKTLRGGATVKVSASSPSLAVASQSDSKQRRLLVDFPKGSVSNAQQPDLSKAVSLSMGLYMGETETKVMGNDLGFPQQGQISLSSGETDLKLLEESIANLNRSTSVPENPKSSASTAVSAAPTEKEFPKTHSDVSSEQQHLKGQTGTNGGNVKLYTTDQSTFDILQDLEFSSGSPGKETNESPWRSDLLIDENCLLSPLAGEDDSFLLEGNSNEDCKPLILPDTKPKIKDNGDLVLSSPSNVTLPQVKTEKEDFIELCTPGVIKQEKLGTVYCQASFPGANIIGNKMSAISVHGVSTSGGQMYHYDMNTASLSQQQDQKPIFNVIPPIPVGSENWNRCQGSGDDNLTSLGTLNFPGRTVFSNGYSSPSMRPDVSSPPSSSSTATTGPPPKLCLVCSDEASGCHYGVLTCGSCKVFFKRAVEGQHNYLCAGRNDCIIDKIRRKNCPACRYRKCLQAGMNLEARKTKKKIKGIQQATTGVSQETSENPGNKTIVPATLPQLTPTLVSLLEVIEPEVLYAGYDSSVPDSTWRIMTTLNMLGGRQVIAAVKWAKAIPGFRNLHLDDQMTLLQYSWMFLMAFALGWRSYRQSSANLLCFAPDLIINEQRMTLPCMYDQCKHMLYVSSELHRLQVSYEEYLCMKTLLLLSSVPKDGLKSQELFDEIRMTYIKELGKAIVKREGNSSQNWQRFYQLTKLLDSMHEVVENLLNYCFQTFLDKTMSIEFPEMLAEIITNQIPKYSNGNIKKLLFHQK
Chain of Lysosomal acid glucosylceramidase (Homo sapiens) (P04062 whole entry, looked up): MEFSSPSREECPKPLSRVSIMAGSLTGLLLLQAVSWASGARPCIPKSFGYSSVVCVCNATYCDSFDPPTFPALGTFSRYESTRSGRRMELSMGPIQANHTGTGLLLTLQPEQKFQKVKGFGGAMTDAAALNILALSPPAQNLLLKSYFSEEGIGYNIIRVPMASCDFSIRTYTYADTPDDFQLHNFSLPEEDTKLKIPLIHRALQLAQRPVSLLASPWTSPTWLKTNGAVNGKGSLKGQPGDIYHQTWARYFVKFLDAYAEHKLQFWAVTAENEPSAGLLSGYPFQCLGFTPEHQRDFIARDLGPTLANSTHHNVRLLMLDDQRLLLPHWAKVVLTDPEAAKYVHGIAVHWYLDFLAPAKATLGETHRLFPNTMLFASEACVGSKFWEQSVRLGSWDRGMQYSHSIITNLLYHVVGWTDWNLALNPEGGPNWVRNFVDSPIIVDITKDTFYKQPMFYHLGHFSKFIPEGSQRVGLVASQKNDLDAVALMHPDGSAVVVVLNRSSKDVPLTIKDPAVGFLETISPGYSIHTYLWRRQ
Chain of 3',5'-cyclic-AMP phosphodiesterase 4B (Homo sapiens) (Q07343 whole entry, looked up): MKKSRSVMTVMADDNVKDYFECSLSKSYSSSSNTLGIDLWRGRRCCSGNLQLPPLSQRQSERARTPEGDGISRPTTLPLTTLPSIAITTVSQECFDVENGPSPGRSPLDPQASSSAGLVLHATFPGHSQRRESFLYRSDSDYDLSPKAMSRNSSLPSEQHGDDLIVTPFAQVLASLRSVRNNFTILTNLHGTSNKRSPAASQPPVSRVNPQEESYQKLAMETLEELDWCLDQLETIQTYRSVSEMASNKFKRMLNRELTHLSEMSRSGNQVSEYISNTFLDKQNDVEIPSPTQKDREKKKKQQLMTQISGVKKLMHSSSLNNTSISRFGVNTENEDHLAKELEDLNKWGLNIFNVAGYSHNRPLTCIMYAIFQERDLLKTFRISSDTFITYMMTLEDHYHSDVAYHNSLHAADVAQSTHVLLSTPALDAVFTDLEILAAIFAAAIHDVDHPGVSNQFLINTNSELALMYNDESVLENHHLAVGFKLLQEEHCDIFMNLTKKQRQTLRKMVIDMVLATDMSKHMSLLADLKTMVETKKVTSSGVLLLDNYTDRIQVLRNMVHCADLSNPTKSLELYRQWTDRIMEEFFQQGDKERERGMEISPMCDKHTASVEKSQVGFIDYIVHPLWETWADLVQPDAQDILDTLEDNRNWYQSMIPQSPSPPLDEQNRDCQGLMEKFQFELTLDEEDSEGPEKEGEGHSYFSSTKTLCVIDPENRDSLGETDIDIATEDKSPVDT
Chain of Cytochrome P450 1A2 (Homo sapiens) (P05177 whole entry, looked up): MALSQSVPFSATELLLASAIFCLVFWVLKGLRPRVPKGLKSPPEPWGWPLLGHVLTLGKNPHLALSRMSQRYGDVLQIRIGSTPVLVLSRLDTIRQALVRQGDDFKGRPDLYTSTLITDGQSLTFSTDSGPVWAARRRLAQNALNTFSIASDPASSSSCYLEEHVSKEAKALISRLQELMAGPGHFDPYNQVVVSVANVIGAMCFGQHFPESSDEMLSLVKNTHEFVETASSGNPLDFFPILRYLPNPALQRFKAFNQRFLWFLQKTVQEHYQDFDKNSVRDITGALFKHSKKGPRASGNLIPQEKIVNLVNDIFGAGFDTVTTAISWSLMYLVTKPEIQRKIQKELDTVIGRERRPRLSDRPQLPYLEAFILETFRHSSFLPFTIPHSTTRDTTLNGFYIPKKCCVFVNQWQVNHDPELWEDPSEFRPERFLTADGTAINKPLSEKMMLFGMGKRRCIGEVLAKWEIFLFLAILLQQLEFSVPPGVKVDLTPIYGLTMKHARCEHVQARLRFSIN
Chain of Cytochrome P450 3A4 (Homo sapiens) (P08684 whole entry, looked up): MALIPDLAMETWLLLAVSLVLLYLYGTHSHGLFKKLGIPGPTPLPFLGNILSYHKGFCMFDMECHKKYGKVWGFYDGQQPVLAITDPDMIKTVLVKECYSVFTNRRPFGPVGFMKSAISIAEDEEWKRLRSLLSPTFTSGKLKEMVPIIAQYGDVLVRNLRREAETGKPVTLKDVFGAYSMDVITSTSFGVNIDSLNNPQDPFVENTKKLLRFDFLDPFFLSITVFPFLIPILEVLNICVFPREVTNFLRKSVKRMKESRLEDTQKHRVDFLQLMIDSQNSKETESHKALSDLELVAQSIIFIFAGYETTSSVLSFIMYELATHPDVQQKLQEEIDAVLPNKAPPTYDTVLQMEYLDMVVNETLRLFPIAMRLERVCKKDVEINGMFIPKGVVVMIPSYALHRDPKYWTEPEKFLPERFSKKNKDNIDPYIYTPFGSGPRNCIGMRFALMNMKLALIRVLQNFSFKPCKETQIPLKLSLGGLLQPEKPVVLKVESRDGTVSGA
Chain of Cytochrome P450 2D6 (Homo sapiens) (P10635 whole entry, looked up): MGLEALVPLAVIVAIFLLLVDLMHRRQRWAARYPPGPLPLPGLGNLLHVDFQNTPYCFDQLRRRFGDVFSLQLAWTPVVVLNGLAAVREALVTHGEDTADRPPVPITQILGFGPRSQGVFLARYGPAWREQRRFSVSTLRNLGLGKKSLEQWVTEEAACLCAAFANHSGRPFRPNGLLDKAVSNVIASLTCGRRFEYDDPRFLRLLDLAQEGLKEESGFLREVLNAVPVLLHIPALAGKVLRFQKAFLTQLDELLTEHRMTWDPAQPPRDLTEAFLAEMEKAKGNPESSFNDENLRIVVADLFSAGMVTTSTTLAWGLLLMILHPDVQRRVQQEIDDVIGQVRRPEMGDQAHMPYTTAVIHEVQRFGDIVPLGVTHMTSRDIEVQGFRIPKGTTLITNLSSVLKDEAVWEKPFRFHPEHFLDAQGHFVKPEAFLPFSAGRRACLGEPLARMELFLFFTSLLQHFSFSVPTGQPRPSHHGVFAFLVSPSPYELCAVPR

COc1ccc(CNc2nc(-c3c(C)noc3C)nc3ccccc23)c(OC)c1
inactive: Potency [1] > 2.29 µM | activity change, negative = inhibition [2] 5.92% | Potency [4] > 46 µM | Potency [5] > 46 µM | Potency [6] | Potency [8] | Potency [10] | Potency [11] | outcome [12]
active: Potency [3] 0.794 µM | Potency [7] 2.51 µM | Potency [9] 3.16 µM

COc1cccc(Cn2c(=O)c(-c3ccc(Cl)cc3)nc3cnc(OC)nc32)c1
active: Potency [3] 3.98 µM
inactive: Potency [1] > 11.4 µM | activity change, negative = inhibition [2] -15.4% | activity change, negative = inhibition [13] 8.55% | activity, negative = inhibition [14] 4.34% | Potency [4] > 9.22 µM | Potency [5] > 46 µM | Potency [6] | Potency [10] | Potency [11] | Potency [15] | outcome [12]

CC(=O)NCCNc1ncnc2ccc(-c3ccccc3C(F)(F)F)cc12
active: Potency [3] 10 µM | Potency [7] 6.31 µM | Potency [10] 31.6 µM
inactive: Potency [1] > 11.4 µM | activity change, negative = inhibition [2] 12.5% | activity change, negative = inhibition [13] 6.87% | Potency [4] > 46 µM | Potency [5] > 46 µM | Potency [6] | Potency [8] | Potency [11] | Potency [15] | outcome [12]

Cc1noc(C)c1-c1nccc(N(C)Cc2ccco2)n1
inactive: Potency [1] > 11.4 µM | activity change, negative = inhibition [2] 6.47% | activity change, negative = inhibition [13] -3.01% | activity, negative = inhibition [14] 3.88% | Potency [4] > 46 µM | Potency [5] > 46 µM | Potency [6] | Potency [16] | Potency [8] | Potency [10] | Potency [11] | Potency [15] | outcome [12]
active: Potency [3] 2 µM

CN(Cc1ccco1)c1ccnc(-c2cccc(C#N)c2)n1
active: Potency [3] 0.398 µM | Potency [10] 15.8 µM | Potency [11] 14.1 µM
inactive: Potency [1] > 11.4 µM | activity change, negative = inhibition [2] -18.2% | activity, negative = inhibition [14] 2.59% | Potency [4] > 46 µM | Potency [5] > 46 µM | Potency [6] | Potency [16] | Potency [8] | Potency [15] | outcome [12]

CCNc1ncc2nc(-c3cc(F)cc(F)c3)c(=O)n(CCOC)c2n1
inactive: Potency [1] > 11.4 µM | Potency [4] > 9.22 µM | Potency [5] > 46 µM | Potency [6] | Potency [8] | Potency [18] | Potency [15] | outcome [12]
active: Potency [3] 3.16 µM | Potency [17] 0.316 µM

CN(Cc1ccco1)c1cc(-c2ccccc2C(F)(F)F)ncn1
inactive: Potency [1] > 11.4 µM | activity change, negative = inhibition [2] 9.11% | activity change, negative = inhibition [13] -16.3% | activity, negative = inhibition [14] 3.49% | Potency [4] > 46 µM | Potency [5] > 46 µM | Potency [6] | Potency [16] | Potency [10] | Potency [11] | Potency [15] | outcome [12]
